A short description of assay [1]: viability loss in pontine glioma line – cell-based, SU-DIPG-XVII, MIPE5.0, CellTiter-Glo, qHTS, dose response (AID 1347060; cut-off not given, nearly all actives have AC50 up to about 26 µM;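 for AC50: cells exposed to compound for 48 hours before viability readout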). As to conditions: CellTiter-Glo ATP luminescence.
Assay [2] can be described thus: viability loss in pontine glioma line – cell-based, SU-DIPG-XIII, MIPE5.0, CellTiter-Glo, qHTS, dose response (AID 1347064; cut-off not given, nearly all actives have AC50 up to about 23 µM;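 for AC50: cells exposed to compound for 48 hours before the viability read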). As to conditions: CellTiter-Glo ATP luminescence.
Assay [3] in a line: viability loss in pontine glioma line – cell-based, SU-DIPG-XXV, MIPE5.0, CellTiter-Glo, qHTS, dose response (AID 1347065; cut-off not given, nearly all actives have AC50 up to about 26 µM;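 note: cells exposed to compound for 48 hours before ATP readout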). As to conditions: CellTiter-Glo ATP luminescence.
Assay [4] is described as follows: growth inhibition of DIPG cells – cell-based, MIPE4.0 library, CellTiter-Glo luminescence, qHTS (AID 1347066; cut-off not given, nearly all actives have AC50 up to about 30 µM;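 note: cells exposed to compound for 48 hours before readout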). The note with it: SU-DIPG-VI viability, CellTiter-Glo ATP luminescence.
Assay [5] is described as follows: JHH-DIPG-1 glioma cell viability, MIPE5.0 library, CellTiter-Glo luminescence, qHTS (AID 1347067; cut-off not given, nearly all actives have AC50 up to about 26 µM;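 note: cells exposed to compound for 48 hours before readout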). As to conditions: JHH-DIPG-1 glioma viability, CellTiter-Glo ATP luminescence.
Assay [6] in a line: growth inhibition of DIPG cells – cell-based, MIPE5.0 library, qHTS (AID 1347068; cut-off not given, nearly all actives have IC50 up to about 30 µM;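 for IC50: cells exposed to compound for 48 hours before viability readout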). As to conditions: SU-DIPG-XXV viability.
Assay [7] in a line: viability loss with induced miR-34 in A549 – imaging, A549 dox-inducible miR-34, nuclei and caspase counts, primary screen (AID 1347080;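 active = compounds whose cell count with miR-34 switched on is under 0.7 times the count with it off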). The note with it: A549 miR-34 inducible, Hoechst nuclei count, 48 h.
A short description of assay [8]: compounds altering HSF1 focus formation in cells – imaging, Selleck Cancer Library (AID 1347162; in the data active = plate-normalised HSF1 focus index below about 0.46). The note with it: human cells, HSF1 nuclear foci imaging, at 10 µM; SSMD: measured here: HSF1 foci SSMD mean; cell count: measured here: cell number; plate-normalised HSF1 focus index: stronger effect = lower value.
Assay [9] can be described thus: MELAS cybrid and Rieske KO viability enhancers – cell-based, MELAS cybrids, Rieske KO mouse fibroblasts, CellTiter-Glo, primary screen (AID 1508586;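 active = mean z-score across replicates of 1.96 or higher in either the MELAS or the Rieske mutant cell line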;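 note: z relative to plate mean and SD of compound and empty wells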). As to conditions: low glucose.
Assay [10] in a line: drug combination growth inhibition, ovarian cancer – cell-based, oncology-focused library, rucaparib conditional, profiling panel (AID 1508598). As to conditions: patient-derived ovarian cancer cells, CellTiter-Glo viability, 144 h, stronger effect = lower value.
[11] abbreviates: stronger effect = lower value, cell number ratio, induced over uninduced.
The mark [12] stands for this setting: measured here: relative caspase fold change +Dox/-Dox.
[13] abbreviates: measured here: total cells with miR-34 induction, stronger effect = lower value.
Where [14] appears, read: measured here: total cells without miR-34 induction.
[15] abbreviates: MELAS cybrid survival, CellTiter-Glo 48 h, stronger effect = higher value.
Setting [16] is: Rieske KO mouse fibroblast survival, CellTiter-Glo 72 h.
Setting [17] is: at 0.000305 µM, OCI-C5x cells, with rucaparib 10 µM, 100% = cells with rucaparib alone.
Setting [18] is: at 0.000305 µM, OCI-C5x cells, without rucaparib.
[19] abbreviates: at 0.000305 µM, OCI-P5x cells, with rucaparib 20 µM, 100% = cells with rucaparib alone.
The mark [20] stands for this setting: at 0.000305 µM, OCI-P5x cells, without rucaparib.
The mark [21] stands for this setting: at 0.00122 µM, OCI-C5x cells, with rucaparib 10 µM, 100% = cells with rucaparib alone.
The mark [22] stands for this setting: at 0.00122 µM, OCI-C5x cells, without rucaparib.
Setting [23] is: at 0.00122 µM, OCI-P5x cells, with rucaparib 20 µM, 100% = cells with rucaparib alone.
The mark [24] stands for this setting: at 0.00122 µM, OCI-P5x cells, without rucaparib.
[25] abbreviates: at 0.00488 µM, OCI-C5x cells, with rucaparib 10 µM, 100% = cells with rucaparib alone.
Setting [26] is: at 0.00488 µM, OCI-C5x cells, without rucaparib.
The mark [27] stands for this setting: at 0.00488 µM, OCI-P5x cells, with rucaparib 20 µM, 100% = cells with rucaparib alone.
Where [28] appears, read: at 0.00488 µM, OCI-P5x cells, without rucaparib.
[29] abbreviates: at 0.0195 µM, OCI-C5x cells, with rucaparib 10 µM, 100% = cells with rucaparib alone.
[30] abbreviates: at 0.0195 µM, OCI-C5x cells, without rucaparib.
Where [31] appears, read: at 0.0195 µM, OCI-P5x cells, with rucaparib 20 µM, 100% = cells with rucaparib alone.
The mark [32] stands for this setting: at 0.0195 µM, OCI-P5x cells, without rucaparib.
Where [33] appears, read: at 0.0781 µM, OCI-C5x cells, with rucaparib 10 µM, 100% = cells with rucaparib alone.
[34] abbreviates: at 0.0781 µM, OCI-C5x cells, without rucaparib.
Setting [35] is: at 0.0781 µM, OCI-P5x cells, with rucaparib 20 µM, 100% = cells with rucaparib alone.
[36] abbreviates: at 0.0781 µM, OCI-P5x cells, without rucaparib.
Setting [37] is: at 0.313 µM, OCI-C5x cells, with rucaparib 10 µM, 100% = cells with rucaparib alone.
The mark [38] stands for this setting: at 0.313 µM, OCI-C5x cells, without rucaparib.
Setting [39] is: at 0.313 µM, OCI-P5x cells, with rucaparib 20 µM, 100% = cells with rucaparib alone.
Where [40] appears, read: at 0.313 µM, OCI-P5x cells, without rucaparib.
[41] abbreviates: at 1.25 µM, OCI-C5x cells, with rucaparib 10 µM, 100% = cells with rucaparib alone.
[42] abbreviates: at 1.25 µM, OCI-C5x cells, without rucaparib.
[43] abbreviates: at 1.25 µM, OCI-P5x cells, with rucaparib 20 µM, 100% = cells with rucaparib alone.
Where [44] appears, read: at 1.25 µM, OCI-P5x cells, without rucaparib.
The mark [45] stands for this setting: at 5 µM, OCI-C5x cells, with rucaparib 10 µM, 100% = cells with rucaparib alone.
[46] abbreviates: at 5 µM, OCI-C5x cells, without rucaparib.
Where [47] appears, read: at 5 µM, OCI-P5x cells, with rucaparib 20 µM, 100% = cells with rucaparib alone.
The mark [48] stands for this setting: at 5 µM, OCI-P5x cells, without rucaparib.

Structures are written as SMILES. Results filed as inconclusive are left out. Calls of active or inactive are those of the source.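 Rule for the calls, unless noted: active = normalized viability below 100% at a tested concentration; inactive = the rest.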

As to `C[C@H]1Oc2cc(cnc2N)-c2c(nn(C)c2C#N)CN(C)C(=O)c2ccc(F)cc21`, the results for the AC50 in [1], in assay [2] and in assay [3] were 14.8 µM (active), 10.5 µM (active) and 9.34 µM (active), respectively.

With `CN1CCN(c2cccc(Nc3nc4c(-c5ccc(S(C)(=O)=O)cc5)cccn4n3)c2)CC1`, the AC50 in [1] is 16.6 µM (active); in [2], 16.6 µM (active); in [3], 11.8 µM (active); in [4] it was 23.5 µM (active); in assay [5], 20.9 µM (active). Besides, the concentration for half-maximal inhibition (IC50) in [6] is 11.8 µM (active). Besides, the fold change in assay [7] (setting [11]) is 0.892 (inactive); in [7] (setting [12]), 0.496. For the same compound, the values for the cell count in assay [7] (setting [13]), in assay [7] (setting [14]) and in [8] were 5770, 6470 and 6270, respectively. This compound showed an SSMD in assay [8] of -2.58. The plate-normalised HSF1 focus index in assay [8] was 0.914 (inactive). Moreover, the z-score is -0.221 (inactive) in assay [9] (setting [15]) and 0.00545 in assay [9] (setting [16]). The viability in [10] (setting [17]) is 113% (inactive); in assay [10] (setting [18]) it was 104% (inactive); in [10] (setting [19]), 101% (inactive); in assay [10] (setting [20]) it was 90.7% (active); in assay [10] (setting [21]), 115% (inactive); in assay [10] (setting [22]) it was 112% (inactive). For the same compound, the viability in [10] (setting [23]) was 109% (inactive); in [10] (setting [24]) it was 96.6% (active); in assay [10] (setting [25]) it was 114% (inactive); in assay [10] (setting [26]) it was 123% (inactive); in [10] (setting [27]), 107% (inactive); in [10] (setting [28]) it was 104% (inactive). Also, the viability in assay [10] (setting [29]) is 115% (inactive); in assay [10] (setting [30]), 125% (inactive); in assay [10] (setting [31]) it was 117% (inactive); in assay [10] (setting [32]) it was 107% (inactive); in assay [10] (setting [33]), 114% (inactive); in assay [10] (setting [34]), 129% (inactive). In addition, the viability in assay [10] (setting [35]) is 112% (inactive); in assay [10] (setting [36]) it was 99.2% (active); in assay [10] (setting [37]), 113% (inactive); in assay [10] (setting [38]) it was 128% (inactive); in [10] (setting [39]) it was 115% (inactive); in assay [10] (setting [40]) it was 111% (inactive). Further, the viability in [10] (setting [41]) is 115% (inactive); in [10] (setting [42]) it was 138% (inactive); in assay [10] (setting [43]), 112% (inactive); in assay [10] (setting [44]), 111% (inactive); in assay [10] (setting [45]), 110% (inactive); in [10] (setting [46]), 206% (inactive). Besides, the viability is 45% (active) in assay [10] (setting [47]) and 77.6% (active) in [10] (setting [48]).

Take `COCCNCc1ccc(-c2cc3nccc(Oc4ccc(NC(=O)C5(C(=O)Nc6ccc(F)cc6)CC5)cc4F)c3s2)nc1`: the AC50 in [1] is 7.42 µM (active); in assay [2], 5.25 µM (active); in assay [3] it was 4.68 µM (active); in assay [5] it was 8.33 µM (active).

On to `CCC[C@H](NC(=O)[C@@H]1[C@H]2CCC[C@H]2CN1C(=O)[C@@H](NC(=O)[C@@H](NC(=O)c1cnccn1)C1CCCCC1)C(C)(C)C)C(=O)C(=O)NC1CC1`, for which the compound was classed as inactive in assay [1], in [2], in assay [3], in assay [4] and in [6]. Moreover, the AC50 in [5] was 18.6 µM (active).

Take `Cc1cc(O)c(-c2ccc([C@@H](C)CN)cc2)c2c1[nH]c(=O)c1sccc12`: the AC50 in assay [1] is 0.118 µM (active); in [2], 0.148 µM (active); in assay [3], 0.148 µM (active).

Turning to `Cc1ccc2c(=O)c3cccc(CC(=O)O)c3oc2c1C`, the compound was called inactive in [1], in [2], in assay [3], in assay [4], in assay [5] and in assay [6]. Moreover, the fold change was 0.947 (inactive) in assay [7] (setting [11]) and 1.03 in [7] (setting [12]). Further, the cell count in [7] (setting [13]) came out at 6780; in assay [7] (setting [14]), 7150. Moreover, the z-score in assay [9] (setting [15]) is -0.329 (inactive); in assay [9] (setting [16]), 0.338. Also, the viability in assay [10] (setting [17]) was 94.7% (active); in [10] (setting [18]) it was 116% (inactive); in assay [10] (setting [19]), 97% (active); in assay [10] (setting [20]), 97.7% (active); in assay [10] (setting [21]), 105% (inactive); in assay [10] (setting [22]) it was 110% (inactive). Besides, the viability in assay [10] (setting [23]) is 102% (inactive); in assay [10] (setting [24]), 101% (inactive); in [10] (setting [25]), 108% (inactive); in assay [10] (setting [26]) it was 116% (inactive); in assay [10] (setting [27]), 105% (inactive); in assay [10] (setting [28]), 103% (inactive). Moreover, the viability in assay [10] (setting [29]) is 113% (inactive); in assay [10] (setting [30]), 116% (inactive); in assay [10] (setting [31]), 107% (inactive); in [10] (setting [32]) it was 111% (inactive); in [10] (setting [33]), 115% (inactive); in [10] (setting [34]), 114% (inactive). Besides, the viability is 110% (inactive) in assay [10] (setting [35]); 113% (inactive) in assay [10] (setting [36]); 116% (inactive) in [10] (setting [37]); 115% (inactive) in assay [10] (setting [38]); 68.4% (active) in assay [10] (setting [39]); 19.4% (active) in [10] (setting [40]). In addition, the viability in assay [10] (setting [41]) is 118% (inactive); in assay [10] (setting [42]) it was 127% (inactive); in [10] (setting [43]) it was 104% (inactive); in [10] (setting [44]), 112% (inactive); in assay [10] (setting [45]), 103% (inactive); in assay [10] (setting [46]), 123% (inactive). Also, the viability was 104% (inactive) in [10] (setting [47]) and 122% (inactive) in [10] (setting [48]).

Take `CCc1nc(C(N)=O)c(Nc2ccc(N3CCC(N4CCN(C)CC4)CC3)c(OC)c2)nc1NC1CCOCC1`: the AC50 in assay [1] was 2.35 µM (active); in assay [2], 1.18 µM (active); in [3], 0.833 µM (active); in assay [5] it was 0.934 µM (active).

`Cc1cc(-c2ccc(CC(=O)Nc3ccc(-c4cccnc4)cc3)cc2)ccn1`: the result in assay [1], in assay [2], in assay [3], in assay [4], in assay [5] and in [6] was inactive. The fold change in [7] (setting [11]) is 0.957 (inactive); in assay [7] (setting [12]), 0.839. In addition, the cell count in assay [7] (setting [13]) was determined as 7810; in assay [7] (setting [14]), 8160. Also, the z-score is -0.327 (inactive) in [9] (setting [15]) and -0.153 in assay [9] (setting [16]).

Source of the values: PubChem BioAssay.
